This note sets out measurements from PubChem BioAssay (EPA / NIEHS).

Conditions in all cases: mRNA level, 48 h; actives raise or lower the signal
Read-out in assay [1]: ABC Transporter (ABCC2), ABCC2 (gene 1244)
Briefly: LTEA_HepaRG_ABCC2: Life Technologies and Expression Analysis (LTEA) Assay for ABC Transporter (ABCC2) using HepaRG (AID 2283464). The method in brief: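 Gene expression of ABCC2 was determined by qRT-PCR in HepaRG cells exposed 48 h to chemicals (highest 100 uM, half-log dilutions). Activity was fitted in both directions relative to 0.5% DMSO vehicle.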

Read-out in assay [2]: Broad substrate specificity ATP-binding cassette transporter ABCG2 (Homo sapiens) (UniProt Q9UNQ0)
Briefly: LTEA_HepaRG_ABCG2: Life Technologies and Expression Analysis (LTEA) Assay for ABC Transporter (ABCG2) using HepaRG (AID 2283465). The method in brief:
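HepaRG, 48 h exposure, 8-pt half-log series from 100 uM, 0.5% DMSO vehicle, duplicates. Readout: ABCG2 transcript by qRT-PCR (Fluidigm array), housekeeping-normalized; bidirectional curve fit relative to DMSO baseline.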

Read-out in assay [3]: Peroxisomal acyl-coenzyme A oxidase 1 (ACOX1) gene, ACOX1 (gene 51)
Briefly: LTEA_HepaRG_ACOX1: Life Technologies and Expression Analysis (LTEA) Assay for Peroxisomal acyl-coenzyme A oxidase 1 (ACOX1) gene using HepaRG (AID 2283467). In outline: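 HepaRG, 48 h chemical exposure, 8-pt half-log series from 100 uM top, 0.5% DMSO vehicle, duplicates. Readout: ACOX1 mRNA by Fluidigm qRT-PCR, housekeeping-normalized; bidirectional fit vs DMSO baseline.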

Read-out in assay [4]: Alkaline Phosphatase, Placental (ALPP) gene, ALPP (gene 250)
Description: LTEA_HepaRG_ALPP: Life Technologies and Expression Analysis (LTEA) Assay for Alkaline Phosphatase, Placental (ALPP) gene using HepaRG (AID 2283468).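 For AC50: differentiated human HepaRG liver cells in serum-free induction medium; ALPP transcript by TaqMan qRT-PCR normalized to ACTB GAPDH and POLR2A.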 The method in brief: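 Expression of ALPP was quantified by qRT-PCR against three housekeeping genes in human HepaRG cultures treated for 48 h with an eight-point concentration series up to 100 uM. Activity in either direction was fitted relative to 0.5% DMSO.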

Read-out in assay [5]: Bcl-2 (BAD) gene, BAD (gene 572)
Description: LTEA_HepaRG_BAD: Life Technologies and Expression Analysis (LTEA) Assay for Bcl-2 (BAD) gene using HepaRG (AID 2283469). In outline:
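HepaRG, 48 h exposure, 8-pt half-log curve from 100 uM in 0.5% DMSO, duplicates. Readout: TaqMan qRT-PCR for BAD mRNA, housekeeping-normalised (ACTB/GAPDH/POLR2A); gain or loss fitted against DMSO baseline.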

Read-out in assay [6]: adenosine kinase (ADK) gene, ADK (gene 132)
Briefly: LTEA_HepaRG_ADK: Life Technologies and Expression Analysis (LTEA) Assay for adenosine kinase (ADK) gene using HepaRG (AID 2283471). The method in brief:
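ADK expression quantified by qRT-PCR, normalised to three housekeeping genes, after 48 h exposure of HepaRG cells to eight concentrations (top 100 uM, half-log steps, duplicate, 0.5% DMSO). Up- or down-regulation fitted relative to vehicle.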

Read-out in assay [7]: BCL2L11 (gene 10018)
Description: LTEA_HepaRG_BCL2L11: Life Technologies and Expression Analysis (LTEA) Assay for Bcl-2 (BCL2L11) gene using HepaRG (AID 2283473). The method in brief:
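Cells were plated, cultured 48 h, switched to serum-free induction medium, then dosed in duplicate for 48 h at eight half-log concentrations up to 100 uM. Lysates underwent RNA isolation and TaqMan qRT-PCR; gain or loss versus DMSO was fitted.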

Read-out in assay [8]: Apolipoprotein A-V (APOA5) gene, APOA5 (gene 116519)
Briefly: LTEA_HepaRG_APOA5: Life Technologies and Expression Analysis (LTEA) Assay for Apolipoprotein A-V (APOA5) gene using HepaRG (AID 2283474). In outline:
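Human liver HepaRG cells are treated 48 h with test chemicals (100 uM top, half-log dilutions, 0.5% DMSO). APOA5 mRNA induction or loss is measured by qRT-PCR relative to vehicle.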

Read-out in assay [9]: Apoptosis regulator Bcl-2 (Homo sapiens) (UniProt P10415)
Briefly: LTEA_HepaRG_BCL2: Life Technologies and Expression Analysis (LTEA) Assay for Bcl-2 gene using HepaRG (AID 2283475). In outline: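 Plated human HepaRG cells are exposed to test chemicals for 48 h across eight concentrations from 100 uM downward in half-log steps (0.5% DMSO). BCL2 expression is then measured by qRT-PCR with housekeeping normalisation and fitted bidirectionally against vehicle.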

Read-out in assay [10]: Bcl-2 (BID) gene, BID (gene 637)
Description: LTEA_HepaRG_BID: Life Technologies and Expression Analysis (LTEA) Assay for Bcl-2 (BID) gene using HepaRG (AID 2283476). The method in brief: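 Cells are plated, cultured 48 h, switched to serum-free induction medium, then dosed 48 h (100 uM top, half-log steps, 0.5% DMSO). RNA is isolated and BID expression read by qRT-PCR.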

Read-out in assay [11]: Caspase-3 (Homo sapiens) (UniProt P42574)
Briefly: LTEA_HepaRG_CASP3: Life Technologies and Expression Analysis (LTEA) Assay for cysteine-aspartic acid protease (CASP3) using HepaRG (AID 2283477). In outline:
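In HepaRG liver cells dosed for 48 h at up to 100 uM (eight-point, duplicate), CASP3 expression changes are scored by qRT-PCR. Activity is fitted in both directions with 0.5% DMSO as baseline.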

Read-out in assay [12]: Cytochrome P450 (CYP24A1), CYP24A1 (gene 1591)
Description: LTEA_HepaRG_CYP24A1: Life Technologies and Expression Analysis (LTEA) Assay for Cytochrome P450 (CYP24A1) using HepaRG (AID 2283478). In outline: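 Human liver HepaRG cultures receive each chemical for 48 h across an eight-point half-log series topping at 100 uM in 0.5% DMSO. Induction or suppression of CYP24A1 mRNA is scored relative to vehicle after housekeeping-gene normalization.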

Read-out in assay [13]: Cytochrome P450 (CYP1A2), CYP1A2 (gene 1544)
Description: LTEA_HepaRG_CYP1A2: Life Technologies and Expression Analysis (LTEA) Assay for Cytochrome P450 (CYP1A2) using HepaRG (AID 2283479).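 For AC50: TaqMan qRT-PCR transcript level normalized to ACTB GAPDH and POLR2A.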 The method in brief: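 Assesses CYP1A2 mRNA in human HepaRG liver cells after 48 h chemical exposure at up to 100 uM. Values come from qRT-PCR with bidirectional curve fitting relative to DMSO.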

Read-out in assay [14]: cysteine-aspartic acid protease (CASP8), CASP8 (gene 841)
Briefly: LTEA_HepaRG_CASP8: Life Technologies and Expression Analysis (LTEA) Assay for cysteine-aspartic acid protease (CASP8) using HepaRG (AID 2283480). The method in brief: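 qRT-PCR readout of CASP8 mRNA, normalized to three housekeeping genes, after 48 h chemical exposure of HepaRG cells; 8-point half-log series, top 100 uM, 0.5% DMSO vehicle. Bidirectional curve fitting against DMSO baseline.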

Read-out in assay [15]: Cytochrome P450 (CYP2B6), CYP2B6 (gene 1555)
Briefly: LTEA_HepaRG_CYP2B6: Life Technologies and Expression Analysis (LTEA) Assay for Cytochrome P450 (CYP2B6) using HepaRG (AID 2283481). In outline:
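Using 48 h treatment of HepaRG cells in serum-free induction medium, concentrations spanned half-log steps from 100 uM in 0.5% DMSO vehicle. CYP2B6 mRNA induction or loss is scored by qRT-PCR against DMSO.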

Read-out in assay [16]: Cytochrome P450 2C19 (Homo sapiens) (UniProt P33261)
Briefly: LTEA_HepaRG_CYP2C19: Life Technologies and Expression Analysis (LTEA) Assay for CYP2C19 using HepaRG (AID 2283482). In outline: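 Human HepaRG liver cells received test chemicals for 48 h (highest 100 uM, half-log dilutions in 0.5% DMSO). CYP2C19 mRNA induction or loss is read by multiplexed qRT-PCR and fitted in both directions versus vehicle.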

Read-out in assay [17]: Alpha-fetoprotein (AFP) gene, AFP (gene 174)
Description: LTEA_HepaRG_AFP: Life Technologies and Expression Analysis (LTEA) Assay for Alpha-fetoprotein (AFP) gene using HepaRG (AID 2283472). In outline: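 Chemicals were tested on differentiated HepaRG cells for 48 hours at eight concentrations up to 100 uM, with 0.5% DMSO as vehicle. AFP expression was then quantified by qRT-PCR and analyzed for gain or loss relative to DMSO.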

Activity calls are given as the source filed them. Rule for the calls: active = hit-call score of the fitted dose curve at least 0.9, where 1 is the maximum; inactive = score below 0.9.

Caspase-3 (Homo sapiens), sequence (P42574 whole entry, looked up): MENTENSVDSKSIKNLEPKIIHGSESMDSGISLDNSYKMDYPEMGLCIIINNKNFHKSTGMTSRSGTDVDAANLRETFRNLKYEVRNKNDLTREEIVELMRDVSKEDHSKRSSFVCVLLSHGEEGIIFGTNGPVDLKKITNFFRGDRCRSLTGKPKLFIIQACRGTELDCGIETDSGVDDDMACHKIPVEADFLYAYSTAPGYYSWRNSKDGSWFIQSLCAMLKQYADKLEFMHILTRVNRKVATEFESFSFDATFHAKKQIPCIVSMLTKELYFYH
Broad substrate specificity ATP-binding cassette transporter ABCG2 (Homo sapiens), sequence (Q9UNQ0 whole entry, looked up): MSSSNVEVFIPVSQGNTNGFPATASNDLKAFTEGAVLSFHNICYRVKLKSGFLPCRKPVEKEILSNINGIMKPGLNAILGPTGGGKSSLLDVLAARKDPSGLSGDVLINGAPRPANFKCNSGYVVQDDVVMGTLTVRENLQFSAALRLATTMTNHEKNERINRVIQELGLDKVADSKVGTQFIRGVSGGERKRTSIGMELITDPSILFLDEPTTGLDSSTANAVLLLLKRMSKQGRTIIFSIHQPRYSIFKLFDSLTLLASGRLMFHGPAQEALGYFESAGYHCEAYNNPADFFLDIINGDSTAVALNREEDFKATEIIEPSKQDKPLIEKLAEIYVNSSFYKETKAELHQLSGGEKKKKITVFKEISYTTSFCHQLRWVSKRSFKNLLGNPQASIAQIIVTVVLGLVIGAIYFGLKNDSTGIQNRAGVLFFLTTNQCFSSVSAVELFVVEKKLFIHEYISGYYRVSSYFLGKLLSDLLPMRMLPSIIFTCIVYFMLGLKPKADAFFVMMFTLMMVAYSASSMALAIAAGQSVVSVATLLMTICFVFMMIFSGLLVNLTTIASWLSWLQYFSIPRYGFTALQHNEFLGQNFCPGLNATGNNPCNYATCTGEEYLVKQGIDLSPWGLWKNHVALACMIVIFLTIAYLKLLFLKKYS
Cytochrome P450 2C19 (Homo sapiens), sequence (P33261 whole entry, looked up): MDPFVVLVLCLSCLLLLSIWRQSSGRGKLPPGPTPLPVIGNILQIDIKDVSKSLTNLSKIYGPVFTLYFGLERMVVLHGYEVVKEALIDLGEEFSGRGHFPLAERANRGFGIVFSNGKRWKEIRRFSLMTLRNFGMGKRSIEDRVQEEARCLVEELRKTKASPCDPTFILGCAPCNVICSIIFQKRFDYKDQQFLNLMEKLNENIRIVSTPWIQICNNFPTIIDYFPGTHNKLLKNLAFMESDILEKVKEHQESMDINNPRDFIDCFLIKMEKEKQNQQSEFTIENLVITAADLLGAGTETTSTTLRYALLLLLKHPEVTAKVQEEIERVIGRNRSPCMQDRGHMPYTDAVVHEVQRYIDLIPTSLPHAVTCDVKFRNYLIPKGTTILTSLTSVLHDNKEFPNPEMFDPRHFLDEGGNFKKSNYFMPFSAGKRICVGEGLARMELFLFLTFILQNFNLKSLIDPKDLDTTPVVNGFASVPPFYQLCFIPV
Apoptosis regulator Bcl-2 (Homo sapiens), sequence (P10415 whole entry, looked up): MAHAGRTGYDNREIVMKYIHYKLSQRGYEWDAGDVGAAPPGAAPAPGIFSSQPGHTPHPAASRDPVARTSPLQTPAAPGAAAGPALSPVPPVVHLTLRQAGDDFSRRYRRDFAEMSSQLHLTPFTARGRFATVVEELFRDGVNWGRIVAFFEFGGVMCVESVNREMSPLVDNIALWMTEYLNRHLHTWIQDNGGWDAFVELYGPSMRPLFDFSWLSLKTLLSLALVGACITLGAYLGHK

With `CCOC(=O)C(C)Oc1ccc(Oc2cnc3cc(Cl)ccc3n2)cc1` (stereo unspecified), the call in [1], in [2], in assay [3], in [4], in assay [5] and in [6] was inactive. Besides, the compound was classed as inactive in assay [7], in assay [8], in assay [9], in assay [10], in assay [11] and in [12]. In addition, the compound was called inactive in assay [14] and in assay [15]. Besides, the AC50 (in general, the midpoint of the concentration-response curve, whichever way the signal moves) is 19.2 µM (active) in assay [13] and 1.24 µM (active) in assay [16].
`CCCN(CCC)c1c([N+](=O)[O-])cc(C(F)(F)F)c(N)c1[N+](=O)[O-]`: the AC50 was 25.4 µM (active) in [1], 50 µM (active) in assay [8], 3.15 µM (active) in [15] and 5.41 µM (active) in assay [16]. Also, the compound was called inactive in [2], in assay [3], in [4], in assay [5], in assay [6] and in [7]. For the same compound, the call in [9], in assay [10], in assay [11], in assay [13] and in [14] was inactive.
Turning to `CCCCCCC(C)OC(=O)COc1nc(F)c(Cl)c(N)c1Cl` (stereo unspecified), the result in assay [1], in assay [2], in assay [3], in [4], in assay [5] and in [6] was inactive. The result in [7], in [8], in assay [9], in [10], in [11] and in assay [13] was inactive. For the same compound, the compound was called inactive in assay [14] and in assay [16]. For the same compound, the AC50 in [15] was 50 µM (active).
Take `CCN(CC)C(=O)c1cccc(C)c1`: the AC50 is 21.5 µM (active) in assay [1], 3.4 µM (active) in assay [15] and 12.9 µM (active) in [16]. In addition, the compound was called inactive in assay [2], in [3], in assay [4], in assay [5], in [6] and in assay [17]. Moreover, the result in assay [7], in assay [8], in assay [9], in [10], in assay [11] and in assay [12] was inactive. Also, the call in assay [13] and in assay [14] was inactive.
`CCCOC(=O)c1ccc(C(=O)OCCC)nc1`: the compound was classed as inactive in assay [1], in assay [2], in assay [3], in assay [4], in assay [5] and in [6]. Further, the result in assay [7], in assay [8], in assay [9], in assay [10], in assay [11] and in assay [12] was inactive. Further, the result in [14], in [15] and in assay [16] was inactive. In addition, in [13], the AC50 is 50 µM (active).
As to `Cc1nn(C)c(Oc2ccccc2)c1C=NOCc1ccc(C(=O)OC(C)(C)C)cc1`, the call in [1], in assay [5], in assay [6], in assay [10], in [11] and in assay [14] was inactive. In addition, the AC50 in assay [2] is 3.96 µM (active); in [3], 1.74 µM (active); in assay [4], 0.903 µM (active); in assay [7] it was 2.53 µM (active); in assay [8], 29.9 µM (active); in assay [9], 7.02 µM (active). Moreover, the AC50 is 2.35 µM (active) in assay [13], 1.68 µM (active) in assay [15] and 29.2 µM (active) in assay [16].
Turning to `CCNc1nc(N)nc(Cl)n1`, the compound was called inactive in assay [1], in assay [2], in assay [3], in assay [4], in [5] and in assay [6]. Moreover, the call in [17], in [7], in assay [8], in [9], in [10] and in [11] was inactive. The result in assay [12], in assay [13] and in assay [14] was inactive. In addition, the AC50 in assay [15] is 6.87 µM (active); in [16], 6.65 µM (active).
